Data published in PubChem BioAssay.
The source made the active and inactive calls. Unless noted, no rule for the calls is given here.

Key:
[1] = HepG2 liver cancer cell viability effects, profiling panel, resazurin fluorescence, 24 h, PK04 Diversity Set (AID 1172); conditions: higher = more signal
[2] = basal S. cerevisiae growth modulation, no modifier, primary screen, OD600, strain BY4716, 24 h, basal condition (AID 1173); conditions: OD600, 24 h, higher = more signal, called active from +8 up or from −8 down
[3] = MM1S myeloma cell viability, profiling panel, resazurin fluorescence, basal, 24 h, PK04 Diversity Set (AID 1174); conditions: higher = more signal, called active from +8 up or from −8 down;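 also: MM1S multiple myeloma cell line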
[4] = molecular target: Dihydroorotate dehydrogenase (quinone), mitochondrial (Plasmodium falciparum (isolate 3D7)) (UniProt Q08210); assay: PfDHODH enzyme inhibitors, primary screen, biochemical, C-terminal His tag, absorbance 600 nm (AID 1175); conditions: DCIP absorbance 600 nm, higher = more signal, called active from +8 up or from −8 down;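 also: recombinant parasite enzyme with a five histidine tag at its C terminus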
[5] = P. aeruginosa biofilm formation inhibitors, primary screen, strain PAO1, LB-PBS medium, absorbance 600 nm (AID 1176); conditions: P. aeruginosa PAO1 growth/biofilm, A600, 12 h; higher = more signal
[6] = S. cerevisiae RM11-1a growth modifiers, primary screen, strain RM11-1a, OD600, basal, 24 h (AID 1177); conditions: OD600, 24 h, higher = more signal, called active from +8 up or from −8 down;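 also: cultures grown under basal conditions with no added stressor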
[7] = E. coli acrAB mutant growth effects, primary screen, E. coli filamentation inducers, strain DRC39, OD650, 24 h (AID 1178); conditions: higher = more signal, called active from +8 up or from −8 down;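 also: growth measured as culture turbidity by optical density at 650 nm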
[8] = E. coli acrAB mutant growth effects, primary screen, E. coli filamentation inducers, strain DRC39, OD650, 48 h (AID 1179);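 also: screen aims at cell division blockers that make cells filament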; conditions: E. coli DRC39 delta-acrAB growth, higher = more signal, called active from +8 up or from −8 down
[9] = RPMI8226 myeloma cell viability, profiling panel, resazurin fluorescence, basal, 24 h, PK04 Diversity Set (AID 1180); conditions: higher = more signal;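 also: RPMI8826 multiple myeloma cell line at 5000 cells per well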
[10] = molecular target: E3 ubiquitin-protein ligase XIAP (Homo sapiens) (UniProt P98170); assay: XIAP binders, primary screen, biophysical, small-molecule microarray, fluorescence 635 nm (AID 1181); conditions: small-molecule microarray binding, higher = more signal;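 also: score merges 667 nm emission and signal to noise over triplicate slides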
[11] = test system: XIP peptide (Xip251-270) binding; assay: small-molecule binders of XIP peptide, primary screen, biochemical, small-molecule microarray, fluorescence 635/667 nm, 0.1 µg/mL protein (AID 1182); conditions: fluorescent protein binding, 635 nm, higher = more signal, called active from +8 up or from −8 down
[12] = test system: XIP peptide (Xip251-270); assay: small-molecule binders of XIP peptide, primary screen, biochemical, small-molecule microarray, fluorescence 635/667 nm, 0.5 µg/mL protein (AID 1183); conditions: small-molecule microarray binding, fluorescence 635 nm; higher = more signal
[13] = Plasmodium falciparum growth inhibition, primary screen, strain 3D7, DAPI fluorescence, 100 nL (AID 1184);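 also: parasites grown inside human red blood cells in medium with human serum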; conditions: P. falciparum 3D7 growth, 3 d, higher = more signal
[14] = molecular target: Homeobox protein Hox-A13 (Mus musculus) (UniProt Q62424); assay: inhibitors of HoxA13-DNA binding, primary screen, biochemical, fluorescence polarization, labeled oligonucleotide (AID 1185); conditions: 15 min, higher = more signal, called active from +8 up or from −8 down
[15] = inhibitors of hydroxyurea-induced Chk1 phosphorylation, primary screen, imaging, HeLa, phospho-Chk1 antibody, percent positive cells (AID 1186); conditions: hydroxyurea-induced phospho-Chk1 immunofluorescence imaging, higher = more signal
[16] = inhibitors of hydroxyurea-induced Chk1 phosphorylation, primary screen, imaging, HeLa, phospho-Chk1 nuclear intensity (AID 1187); conditions: hydroxyurea-induced phospho-Chk1 immunofluorescence imaging, higher = more signal

Chain of Dihydroorotate dehydrogenase (quinone), mitochondrial (Plasmodium falciparum (isolate 3D7)) (Q08210 whole entry, looked up): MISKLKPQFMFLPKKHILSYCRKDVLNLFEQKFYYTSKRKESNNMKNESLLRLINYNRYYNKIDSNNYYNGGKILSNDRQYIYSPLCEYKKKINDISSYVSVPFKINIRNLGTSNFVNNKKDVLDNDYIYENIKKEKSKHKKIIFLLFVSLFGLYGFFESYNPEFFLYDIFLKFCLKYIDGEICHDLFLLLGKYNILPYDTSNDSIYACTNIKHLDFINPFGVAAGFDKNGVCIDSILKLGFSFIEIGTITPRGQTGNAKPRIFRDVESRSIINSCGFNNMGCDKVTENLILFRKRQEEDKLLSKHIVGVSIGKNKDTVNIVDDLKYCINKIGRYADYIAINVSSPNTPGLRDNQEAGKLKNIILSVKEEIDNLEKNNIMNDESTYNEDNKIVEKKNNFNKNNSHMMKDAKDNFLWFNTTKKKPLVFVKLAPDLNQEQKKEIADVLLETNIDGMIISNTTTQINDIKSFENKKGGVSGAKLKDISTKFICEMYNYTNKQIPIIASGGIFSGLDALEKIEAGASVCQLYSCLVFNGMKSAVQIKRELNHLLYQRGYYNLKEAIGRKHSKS
Chain of E3 ubiquitin-protein ligase XIAP (Homo sapiens) (P98170 whole entry, looked up): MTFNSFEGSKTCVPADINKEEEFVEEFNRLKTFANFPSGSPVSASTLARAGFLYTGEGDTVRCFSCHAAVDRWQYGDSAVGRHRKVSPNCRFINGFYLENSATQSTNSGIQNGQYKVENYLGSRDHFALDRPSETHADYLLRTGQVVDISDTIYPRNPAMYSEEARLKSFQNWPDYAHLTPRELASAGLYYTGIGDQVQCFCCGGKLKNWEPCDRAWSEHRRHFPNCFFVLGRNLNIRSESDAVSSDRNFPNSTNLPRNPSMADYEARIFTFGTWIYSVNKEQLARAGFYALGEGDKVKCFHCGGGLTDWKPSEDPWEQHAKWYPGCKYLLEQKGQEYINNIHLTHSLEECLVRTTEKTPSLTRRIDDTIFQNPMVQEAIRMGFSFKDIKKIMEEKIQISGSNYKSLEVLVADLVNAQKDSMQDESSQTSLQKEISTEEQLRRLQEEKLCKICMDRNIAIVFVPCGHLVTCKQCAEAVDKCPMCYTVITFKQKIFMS
Chain of Homeobox protein Hox-A13 (Mus musculus) (Q62424 whole entry, looked up): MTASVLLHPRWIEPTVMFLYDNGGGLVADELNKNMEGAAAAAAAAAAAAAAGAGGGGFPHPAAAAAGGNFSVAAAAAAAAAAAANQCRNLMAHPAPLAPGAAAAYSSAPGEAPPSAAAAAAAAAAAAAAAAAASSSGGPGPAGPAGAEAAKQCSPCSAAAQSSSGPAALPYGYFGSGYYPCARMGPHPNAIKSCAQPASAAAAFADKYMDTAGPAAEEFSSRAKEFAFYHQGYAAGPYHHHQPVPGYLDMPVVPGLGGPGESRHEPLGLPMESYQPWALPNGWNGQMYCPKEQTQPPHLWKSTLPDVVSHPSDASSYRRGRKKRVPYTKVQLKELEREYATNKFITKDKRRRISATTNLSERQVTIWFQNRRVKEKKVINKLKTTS

Compound	z-score [1]	z-score [2]	z-score [3]	composite z-score [4]	z-score [5]	z-score [6]	z-score [7]	z-score [8]	z-score [9]	composite z-score [10]	composite z-score [11]	composite z-score [12]	z-score [13]	z-score [14]	z-score [15]	z-score [16]
CC(C)NC(=O)[C@@]1(Cc2ccccc2I)c2ccccc2C(=O)N(C2CCCCC2)[C@H]1c1ccc(CO)cc1	0.524	-0.557 (inactive)	0.224 (inactive)	-1.45 (inactive)	0.593 (inactive)	1.31 (inactive)	0.545 (inactive)	0.267 (inactive)	0.751	0.106	1.02 (inactive)	0.84	-1.89	-4.58 (inactive)	0.551 (inactive)	0.615 (inactive)
C=CCOC(=O)[C@@H]1[C@H]2C(=O)O[C@H](c3ccccc3)[C@H](c3ccccc3)N2[C@H](c2ccc(OCCOC(=O)[C@H]3C[C@H]4C(=O)N[C@@H](CCCCNC(C)=O)C(=O)N4[C@H]3c3ccc(O)cc3)cc2)[C@@]12C(=O)Nc1ccc(I)cc12	-0.0657	1.87 (inactive)	-0.967 (inactive)	0.626 (inactive)	2.56 (inactive)	2.34 (inactive)	-0.0715 (inactive)	-0.649 (inactive)	-0.145	-0.0566	0.393 (inactive)	0.566	-1.78	0.32 (inactive)	0.293 (inactive)	-0.568 (inactive)
CC(C)(C)OC(=O)CC[C@]1(C(=O)N2CCCCC2)N=C(c2ccc(OCCCO)cc2)O[C@H]1c1ccccc1	-0.302	-1.05 (inactive)	-1.37 (inactive)	-0.892 (inactive)	0.0937 (inactive)	-0.374 (inactive)	0.627 (inactive)	0.837 (inactive)	-0.128	0.354	1.24 (inactive)	0.814	-2.31	-4.83 (inactive)	-0.478 (inactive)	-0.787 (inactive)
CC(C)[Si](OCC[C@H]1O[C@]2(C(=O)N(Cc3ccccc3)c3ccccc32)[C@@H](C)[C@@H]1[Si](C)(C)O)(C(C)C)C(C)C	-0.563	-0.113 (inactive)	0.115 (inactive)	0.766 (inactive)	-0.66 (inactive)	1.11 (inactive)	-0.297 (inactive)	-0.837 (inactive)	0.261	-0.142	-0.177 (inactive)	0.457	-1.94	-0.292 (inactive)	-0.558 (inactive)	-0.322 (inactive)
CCOC(=O)C1=CC[C@@H](c2ccccc2)N(S(=O)(=O)c2ccc(C)cc2)[C@H]1C	0.302	1.11 (inactive)	-0.209 (inactive)	-1.18 (inactive)	-0.0601 (inactive)	1.43 (inactive)	-0.472 (inactive)	-0.4 (inactive)	-0.875	0.0512	0.214 (inactive)	0.862	-1.5	-2.38 (inactive)	-0.325 (inactive)	-0.586 (inactive)
C=CCN1C(=O)[C@@]2(Cc3ccccc3)N=C(c3ccc(OCCCO)cc3)O[C@H]2c2ccccc21	-0.406	-2.11 (inactive)	-2.82 (inactive)	0.324 (inactive)	1.39 (inactive)	0.414 (inactive)	-0.304 (inactive)	-0.239 (inactive)	-4.23	0.212	1.67 (inactive)	0.79	-1.92	-0.611 (inactive)	-0.0856 (inactive)	-0.138 (inactive)
C=C(CCCC)/C(=C/C[C@@H](OC(=O)c1ccncc1)c1cccc(OCCO)c1)c1cc(C(=O)OC)ccc1OC	1.02	0.199 (inactive)	-0.73 (inactive)	-0.757 (inactive)	1.05 (inactive)	0.0731 (inactive)	1.81 (inactive)	1.33 (inactive)	-0.647	0.137	1.33 (inactive)	0.74	-3.09	-3.11 (inactive)	0.0994 (inactive)	0.74 (inactive)
COCCOC(=O)N1C(=O)[C@@]2(c3cc(C#CC4=CCCCC4)ccc31)[C@H](C(=O)NC[C@H](O)c1ccccc1)[C@H]1C(=O)O[C@H](c3ccccc3)[C@H](c3ccccc3)N1[C@@H]2c1ccccc1OCCO	-1.57	1.76 (inactive)	-4.83 (inactive)	0.271 (inactive)	3.52 (inactive)	2.69 (inactive)	-0.504 (inactive)	-0.542 (inactive)	-4.64	0.175	0.51 (inactive)	0.681	-2.02	1.22 (inactive)	0.443 (inactive)	0.384 (inactive)
CCCC=C(CCC)[C@@H](NC(=O)c1ccccc1)c1ccccc1	-0.232	0.752 (inactive)	-1.01 (inactive)	-0.421 (inactive)	1.27 (inactive)	0.0321 (inactive)	0.164 (inactive)	0.475 (inactive)	0.0944	0.086	-1.3 (inactive)	-0.905	-0.639	-0.832 (inactive)	-0.442 (inactive)	-0.784 (inactive)
COC(=O)C1=CC(c2ccc(CO)cc2)=CC(c2cccs2)N(Cc2cccc(OC(F)(F)F)c2)C=C1C(=O)OC (centres undefined)	-0.55	-0.871 (inactive)	-1.67 (inactive)	-5.67 (inactive)	0.683 (inactive)	1.62 (inactive)	0.0045 (inactive)	-0.964 (inactive)	-0.701	0.109	2.19 (inactive)	0.79	-1.91	-8.1 (active)	0.311 (inactive)	0.206 (inactive)
COc1ccc([C@H]2C[C@H]3C(Br)=C[C@]2(OC)C(=O)[C@]32CO2)cc1	0.531	-3.26 (inactive)	-0.677 (inactive)	-0.314 (inactive)	0.662 (inactive)	-0.173 (inactive)	0.238 (inactive)	0.205 (inactive)	-0.139	-0.0599	0.288 (inactive)	0.261	0.755	-1.48 (inactive)	-0.445 (inactive)	-0.0049 (inactive)
COC(=O)c1ccc(C#CC(NP(=O)(c2ccccc2)c2ccccc2)c2ccccc2)cc1 (centres undefined)	-0.0848	0.441 (inactive)	0.693 (inactive)	-3.37 (inactive)	0.231 (inactive)	0.919 (inactive)	0.37 (inactive)	0.369 (inactive)	1.26	0.063	0.238 (inactive)	-0.0253	-0.253	-3.02 (inactive)	-1.14 (inactive)	-1.03 (inactive)
Cc1ccc(S[C@]2(C(=O)O)CC(=O)N(Cc3cc(C(F)(F)F)cc(C(F)(F)F)c3)[C@@H]2c2ccc(CO)cc2I)cc1	-0.101	-3.06 (inactive)	-2.57 (inactive)	0.0643 (inactive)	-0.481 (inactive)	0.555 (inactive)	0.0907 (inactive)	-0.0983 (inactive)	-1.47	-0.136	-0.313 (inactive)	0.761	-0.48	-2.32 (inactive)	0.407 (inactive)	1.08 (inactive)
COCCOC(=O)N1C(=O)[C@@]2(c3cc(C#CCC(C(=O)OC)C(=O)OC)ccc31)[C@H](c1ccccc1OCCO)N1[C@H](c3ccccc3)[C@H](c3ccccc3)OC(=O)[C@H]1[C@@H]2C(=O)N1CCCCCCC1	1.16	1.29 (inactive)	0.883 (inactive)	0.243 (inactive)	1.48 (inactive)	2.14 (inactive)	0.189 (inactive)	0.364 (inactive)	1.58	0.361	0.856 (inactive)	0.597	-1.97	2.94 (inactive)	-0.304 (inactive)	-0.309 (inactive)
Cc1ccc(S[C@]2(C(=O)NC(C)C)CC(=O)N(C3Cc4ccccc4C3)[C@@H]2c2ccc(CO)cc2)cc1	0.0858	-0.0445 (inactive)	0.48 (inactive)	-0.335 (inactive)	0.229 (inactive)	-0.792 (inactive)	-0.127 (inactive)	-0.768 (inactive)	0.33	0.0181	0.137 (inactive)	0.882	-1.29	-3.21 (inactive)	0.0695 (inactive)	0.0887 (inactive)
O=C(NCC(F)(F)F)[C@@H]1c2ccccc2C(=O)N(Cc2ccccc2Cl)[C@H]1c1ccc(CO)cc1	0.519	-0.331 (inactive)	0.403 (inactive)	-0.731 (inactive)	0.277 (inactive)	-0.562 (inactive)	0.113 (inactive)	0.183 (inactive)	0.641	0.282	0.0987 (inactive)	0.0561	-0.472	-2.37 (inactive)	0.178 (inactive)	0.449 (inactive)
CC(C)C[C@@H]1NC(=O)[C@H]2C[C@@H](C(=O)NCCCCCC[N+](C)(C)C)[C@@H](c3ccc(O)cc3)N2C1=O	1.27	-0.213 (inactive)	0.771 (inactive)	-1.51 (inactive)	-1.04 (inactive)	0.817 (inactive)	0.385 (inactive)	0.19 (inactive)	0.985	-0.176	0.28 (inactive)	0.608	1.17	-3.14 (inactive)	0.554 (inactive)	0.61 (inactive)
CN1C(=O)C2C=CC(C(O)C3CC=CCC3)N(Nc3ccccc3)C2C1=O (centres undefined)	-0.488	0.122 (inactive)	-0.533 (inactive)	0.0707 (inactive)	0.847 (inactive)	0.0862 (inactive)	-1.11 (inactive)	-0.196 (inactive)	-0.568	0.301	0.769 (inactive)	0.795	0.235	-3.96 (inactive)	0.202 (inactive)	0.25 (inactive)
COc1ccc(C(O)C2C=CC3C(=O)N(C)C(=O)C3N2N2CCCCC2)cc1OCc1ccccc1 (centres undefined)	1.06	-1.21 (inactive)	0.0046 (inactive)	1.05 (inactive)	0.779 (inactive)	1.26 (inactive)	-0.738 (inactive)	-0.811 (inactive)	-2.38	-0.0937	-0.001 (inactive)	0.582	-0.303	-4.76 (inactive)	0.245 (inactive)	-0.0779 (inactive)
